# Results: PubChem BioAssay (EPA / NIEHS)
# Activity calls are given as the source filed them. How the source made its calls: active means hit-call score of the fitted dose curve at least 0.9, where 1 is the maximum; inactive means score below 0.9.
# Key:
# Conditions in all cases: mRNA level, 48 h; actives raise or lower the signal
# [1] = read-out: Cytochrome P450 (CYP2B6), CYP2B6 (gene 1555); assay: LTEA_HepaRG_CYP2B6: Life Technologies and Expression Analysis (LTEA) Assay for Cytochrome P450 (CYP2B6) using HepaRG (AID 2283481)
# Summary of the method: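 Differentiated human HepaRG cells in serum-free induction medium, dosed in duplicate for 48 h over 8 half-log concentrations topping at 100 uM (0.5% DMSO). CYP2B6 mRNA measured by TaqMan qRT-PCR, normalized to ACTB, GAPDH, POLR2A; bidirectional fit versus DMSO.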
# [2] = read-out: Cytochrome P450 2C19 (Homo sapiens) (UniProt P33261); assay: LTEA_HepaRG_CYP2C19: Life Technologies and Expression Analysis (LTEA) Assay for CYP2C19 using HepaRG (AID 2283482)
# Summary of the method: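 Differentiated HepaRG cells in serum-free induction medium exposed 48 h in duplicate, 8 concentrations from 100 uM by half-log steps in 0.5% DMSO. CYP2C19 mRNA measured by TaqMan qRT-PCR, normalized to ACTB, GAPDH, POLR2A. Bidirectional fit versus DMSO.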
# CYP2C8 (gene 1558) = assay: LTEA_HepaRG_CYP2C8: Life Technologies and Expression Analysis (LTEA) Assay for CYP2C8 using HepaRG (AID 2283483)
# Summary of the method: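 Differentiated HepaRG cells in serum-free induction medium exposed 48 h in duplicate to 8 half-log concentrations from 100 uM in 0.5% DMSO. CYP2C8 mRNA by qRT-PCR normalized to ACTB, GAPDH, POLR2A; bidirectional fit versus DMSO.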
# CYP2C9 (gene 1559) = assay: LTEA_HepaRG_CYP2C9: Life Technologies and Expression Analysis (LTEA) Assay for CYP2C9 using HepaRG (AID 2283484)
# Summary of the method: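 Differentiated human HepaRG cells in serum-free induction medium were exposed 48 h to chemicals in 8-point half-log series from 100 uM (0.5% DMSO), in duplicate. CYP2C9 mRNA was measured by qRT-PCR, normalized to ACTB/GAPDH/POLR2A, with bidirectional fitting versus DMSO.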
# CYP2E1 (gene 1571) = assay: LTEA_HepaRG_CYP2E1: Life Technologies and Expression Analysis (LTEA) Assay for CYP2E1 using HepaRG (AID 2283485)
# Summary of the method: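 Human liver line HepaRG, plated 48 h, then serum-free induction medium + chemical x 48 h; 8-pt CRC from 100 uM, half-log, 0.5% DMSO, n=2. Readout: CYP2E1 mRNA qRT-PCR vs ACTB/GAPDH/POLR2A; bidirectional fit vs DMSO.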
# CYP4A11 (gene 1579) = assay: LTEA_HepaRG_CYP4A11: Life Technologies and Expression Analysis (LTEA) Assay for CYP4A11 using HepaRG (AID 2283486)
# Summary of the method: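 Differentiated HepaRG cells, 48 h after plating, exposed in duplicate for 48 h to 8 half-log concentrations up to 100 uM in 0.5% DMSO in serum-free induction medium. CYP4A11 mRNA measured by TaqMan qRT-PCR, normalized to ACTB, GAPDH and POLR2A.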
# [3] = read-out: Cytochrome P450 3A4 (Homo sapiens) (UniProt P08684); assay: LTEA_HepaRG_CYP3A4: Life Technologies and Expression Analysis (LTEA) Assay for CYP3A4 using HepaRG (AID 2283487)
# Summary of the method: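 HepaRG, 48 h exposure, 8-pt CRC from 100 uM (half-log), 0.5% DMSO, duplicates; serum-free induction medium. Readout: CYP3A4 mRNA, qRT-PCR, ACTB/GAPDH/POLR2A normalization. Bidirectional fit vs DMSO.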
# [4] = read-out: DNA damage-inducible transcript 3 (DDIT3), DDIT3 (gene 1649); assay: LTEA_HepaRG_DDIT3: Life Technologies and Expression Analysis (LTEA) Assay for DNA damage-inducible transcript 3 (DDIT3) using HepaRG (AID 2283488)
# Summary of the method: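 HepaRG plated 48 h, switched to serum-free induction medium, dosed 48 h (100 uM top, half-log, 8 pts, 0.5% DMSO, n=2); RNA isolated; DDIT3 by qRT-PCR; bidirectional curve fit vs DMSO.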
# [5] = read-out: Pro-epidermal growth factor (Homo sapiens) (UniProt P01133); assay: LTEA_HepaRG_EGF: Life Technologies and Expression Analysis (LTEA) Assay for Epidermal growth factor (EGF) using HepaRG (AID 2283489)
# Summary of the method: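 HepaRG cells (~100,000/well, 48 h pre-culture) exposed in duplicate for 48 h in serum-free induction medium to 8 half-log concentrations up to 100 uM in 0.5% DMSO. EGF mRNA by qRT-PCR, normalized to ACTB/GAPDH/POLR2A; bidirectional fit versus DMSO.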
# [6] = read-out: Early growth response protein 1 (EGR1) transcription factor, EGR1 (gene 1958); assay: LTEA_HepaRG_EGR1: Life Technologies and Expression Analysis (LTEA) Assay for Early growth response protein 1 (EGR1) transcription factor using HepaRG (AID 2283490)
# Summary of the method: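 Differentiated HepaRG cells in serum-free induction medium exposed 48 hours, duplicate, to 8 half-log concentrations up to 100 uM in 0.5% DMSO. EGR1 mRNA measured by TaqMan qRT-PCR, normalized to ACTB, GAPDH, POLR2A; bidirectional fit versus DMSO.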
# Chain of Cytochrome P450 3A4 (Homo sapiens) (P08684 whole entry, looked up): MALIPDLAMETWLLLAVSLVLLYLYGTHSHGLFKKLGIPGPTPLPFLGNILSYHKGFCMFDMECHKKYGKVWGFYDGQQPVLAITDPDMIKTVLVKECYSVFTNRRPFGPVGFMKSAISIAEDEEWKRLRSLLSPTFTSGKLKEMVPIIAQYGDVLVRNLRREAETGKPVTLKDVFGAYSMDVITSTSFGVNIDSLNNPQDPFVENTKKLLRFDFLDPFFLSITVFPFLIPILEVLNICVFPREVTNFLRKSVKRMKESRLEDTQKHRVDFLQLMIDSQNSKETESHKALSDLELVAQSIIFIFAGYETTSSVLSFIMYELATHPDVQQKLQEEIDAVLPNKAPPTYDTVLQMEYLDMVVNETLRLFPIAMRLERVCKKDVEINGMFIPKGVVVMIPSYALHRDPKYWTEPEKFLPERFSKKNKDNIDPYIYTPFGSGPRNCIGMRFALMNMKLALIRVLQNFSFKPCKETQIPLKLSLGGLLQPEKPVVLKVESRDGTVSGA
# Chain of Cytochrome P450 2C19 (Homo sapiens) (P33261 whole entry, looked up): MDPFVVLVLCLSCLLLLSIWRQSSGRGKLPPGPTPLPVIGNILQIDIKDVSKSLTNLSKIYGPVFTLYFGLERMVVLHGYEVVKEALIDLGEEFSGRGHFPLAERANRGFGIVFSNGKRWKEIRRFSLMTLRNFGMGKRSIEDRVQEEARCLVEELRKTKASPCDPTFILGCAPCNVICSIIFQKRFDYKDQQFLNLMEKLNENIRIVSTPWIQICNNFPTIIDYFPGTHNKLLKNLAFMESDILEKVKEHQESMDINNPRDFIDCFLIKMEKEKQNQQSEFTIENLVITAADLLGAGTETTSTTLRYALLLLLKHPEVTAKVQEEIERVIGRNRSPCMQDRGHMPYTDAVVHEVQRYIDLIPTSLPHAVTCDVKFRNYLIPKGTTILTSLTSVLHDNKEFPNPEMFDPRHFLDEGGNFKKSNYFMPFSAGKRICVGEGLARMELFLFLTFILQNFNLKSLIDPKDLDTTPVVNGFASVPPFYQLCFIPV
compound,measurement,setting,value
CCCCCCCCO,outcome,[1],inactive
same,outcome,[2],inactive
same,outcome,CYP2C8 (gene 1558),inactive
same,outcome,CYP2C9 (gene 1559),inactive
same,outcome,CYP2E1 (gene 1571),inactive
same,outcome,CYP4A11 (gene 1579),inactive
same,outcome,[3],inactive
same,outcome,[4],inactive
same,outcome,[5],inactive
CC1(C)C(=O)N(Br)C(=O)N1Br,AC50,[1],7.06 µM (active)
same,outcome,[2],inactive
same,outcome,CYP2C8 (gene 1558),inactive
same,outcome,CYP2C9 (gene 1559),inactive
same,outcome,CYP2E1 (gene 1571),inactive
same,outcome,CYP4A11 (gene 1579),inactive
same,outcome,[3],inactive
same,outcome,[4],inactive
same,outcome,[5],inactive
O=C1CCC(N2C(=O)c3ccccc3C2=O)C(=O)N1 (stereo not drawn),outcome,[1],inactive
same,outcome,[2],inactive
same,outcome,CYP2C8 (gene 1558),inactive
same,outcome,CYP2C9 (gene 1559),inactive
same,outcome,CYP2E1 (gene 1571),inactive
same,outcome,CYP4A11 (gene 1579),inactive
same,outcome,[3],inactive
same,outcome,[4],inactive
CC(C)CCCCCCOC(=O)c1ccc(C(=O)OCCCCCCC(C)C)c(C(=O)OCCCCCCC(C)C)c1,outcome,[1],inactive
same,outcome,[2],inactive
same,outcome,CYP2C8 (gene 1558),inactive
same,outcome,CYP2C9 (gene 1559),inactive
same,outcome,CYP2E1 (gene 1571),inactive
same,outcome,CYP4A11 (gene 1579),inactive
same,outcome,[3],inactive
same,outcome,[4],inactive
same,outcome,[5],inactive
same,outcome,[6],inactive
CCCCCCc1ccc(O)cc1O,outcome,[1],inactive
same,outcome,[2],inactive
same,outcome,CYP2C8 (gene 1558),inactive
same,outcome,CYP2C9 (gene 1559),inactive
same,outcome,CYP2E1 (gene 1571),inactive
same,outcome,CYP4A11 (gene 1579),inactive
same,outcome,[3],inactive
same,outcome,[4],inactive
same,outcome,[5],inactive
Fc1ccccc1[C@@H](F)COC1CCC(Nc2ncnc3[nH]ncc23)CC1 (stereo partly drawn),AC50,[1],30.9 µM (active)
same,AC50,[2],67.9 µM (active)
same,outcome,CYP2C8 (gene 1558),inactive
same,AC50,CYP2C9 (gene 1559),37.7 µM (active)
same,AC50,CYP2E1 (gene 1571),12.7 µM (active)
same,AC50,CYP4A11 (gene 1579),40.1 µM (active)
same,AC50,[3],35.6 µM (active)
same,AC50,[4],28.9 µM (active)
same,AC50,[5],50 µM (active)
O=C(O)c1cccc(N(Cc2cccnc2)c2ccc(OC(F)F)c(OC(F)F)c2)c1,outcome,[1],inactive
same,outcome,[2],inactive
same,outcome,CYP2C8 (gene 1558),inactive
same,outcome,CYP2C9 (gene 1559),inactive
same,AC50,CYP2E1 (gene 1571),5.18 µM (active)
same,outcome,CYP4A11 (gene 1579),inactive
same,AC50,[3],43.5 µM (active)
same,outcome,[4],inactive
same,outcome,[5],inactive
same,AC50,[6],50 µM (active)
Cc1c(-c2cccnc2)c2ccccc2n1CCCCC(=O)O,AC50,[1],35.9 µM (active)
same,outcome,[2],inactive
same,outcome,CYP2C8 (gene 1558),inactive
same,outcome,CYP2C9 (gene 1559),inactive
same,outcome,CYP2E1 (gene 1571),inactive
same,outcome,CYP4A11 (gene 1579),inactive
same,outcome,[3],inactive
same,outcome,[4],inactive
same,outcome,[5],inactive
same,outcome,[6],inactive
CC(=O)OCCC(C)C,outcome,[1],inactive
same,outcome,[2],inactive
same,outcome,CYP2C8 (gene 1558),inactive
same,outcome,CYP2C9 (gene 1559),inactive
same,outcome,CYP2E1 (gene 1571),inactive
same,outcome,CYP4A11 (gene 1579),inactive
same,outcome,[3],inactive
same,outcome,[4],inactive
same,outcome,[5],inactive
same,outcome,[6],inactive
CCOC(=O)c1ccc(C2CCC(NC[C@H](O)COc3ccc(O)c(NS(C)(=O)=O)c3)CC2)cc1 (stereo partly drawn),outcome,[1],inactive
same,outcome,[2],inactive
same,outcome,CYP2C8 (gene 1558),inactive
same,outcome,CYP2C9 (gene 1559),inactive
same,outcome,CYP2E1 (gene 1571),inactive
same,outcome,CYP4A11 (gene 1579),inactive
same,outcome,[3],inactive
same,outcome,[4],inactive
same,outcome,[5],inactive
O=c1n(CC2CO2)c(=O)n(CC2CO2)c(=O)n1CC1CO1 (stereo not drawn),outcome,[1],inactive
same,outcome,[2],inactive
same,outcome,CYP2C8 (gene 1558),inactive
same,outcome,CYP2C9 (gene 1559),inactive
same,outcome,CYP2E1 (gene 1571),inactive
same,outcome,CYP4A11 (gene 1579),inactive
same,AC50,[3],78.3 µM (active)
same,outcome,[4],inactive
same,outcome,[5],inactive
same,outcome,[6],inactive
C1N2CN3CN1CN(C2)C3,outcome,[1],inactive
same,outcome,[2],inactive
same,outcome,CYP2C8 (gene 1558),inactive
same,outcome,CYP2C9 (gene 1559),inactive
same,outcome,CYP2E1 (gene 1571),inactive
same,outcome,CYP4A11 (gene 1579),inactive
same,outcome,[3],inactive
same,outcome,[4],inactive
same,outcome,[5],inactive
same,outcome,[6],inactive
CC(C)CC(C)(O)C#CC(C)(O)CC(C)C (stereo not drawn),AC50,[1],21.9 µM (active)
same,AC50,[2],29.5 µM (active)
same,outcome,CYP2C8 (gene 1558),inactive
same,outcome,CYP2C9 (gene 1559),inactive
same,AC50,CYP2E1 (gene 1571),64.7 µM (active)
same,AC50,CYP4A11 (gene 1579),50 µM (active)
same,AC50,[3],19.4 µM (active)
same,outcome,[4],inactive
CCOCCOCCOCCO,outcome,[1],inactive
same,outcome,[2],inactive
same,outcome,CYP2C8 (gene 1558),inactive
same,outcome,CYP2C9 (gene 1559),inactive
same,outcome,CYP2E1 (gene 1571),inactive
same,outcome,CYP4A11 (gene 1579),inactive
same,outcome,[3],inactive
same,outcome,[4],inactive
same,outcome,[5],inactive
same,outcome,[6],inactive
CNCc1ccc(NC(=O)c2c[nH]c3c2C(=O)CCC3)cc1,outcome,[1],inactive
same,outcome,[2],inactive
same,outcome,CYP2C8 (gene 1558),inactive
same,outcome,CYP2C9 (gene 1559),inactive
same,outcome,CYP2E1 (gene 1571),inactive
same,outcome,CYP4A11 (gene 1579),inactive
same,outcome,[3],inactive
same,outcome,[4],inactive
same,outcome,[5],inactive
CC1=CC(=O)CC(C)(C)C1,outcome,[1],inactive
same,outcome,[2],inactive
same,outcome,CYP2C8 (gene 1558),inactive
same,outcome,CYP2C9 (gene 1559),inactive
same,outcome,CYP2E1 (gene 1571),inactive
same,outcome,CYP4A11 (gene 1579),inactive
same,outcome,[3],inactive
same,outcome,[4],inactive
same,outcome,[5],inactive
same,outcome,[6],inactive
COCCOCCOCCOC,outcome,[1],inactive
same,outcome,[2],inactive
same,outcome,CYP2C8 (gene 1558),inactive
same,outcome,CYP2C9 (gene 1559),inactive
same,outcome,CYP2E1 (gene 1571),inactive
same,outcome,CYP4A11 (gene 1579),inactive
same,outcome,[3],inactive
same,outcome,[4],inactive
same,outcome,[5],inactive
same,outcome,[6],inactive
O=C(CCCCCCCCc1cccnc1)N1CCC(C=C(c2ccccc2)c2ccccc2)CC1,AC50,[1],12.3 µM (active)
same,AC50,[2],34.9 µM (active)
same,AC50,CYP2C8 (gene 1558),29.7 µM (active)
same,AC50,CYP2C9 (gene 1559),31.2 µM (active)
same,AC50,CYP2E1 (gene 1571),14.1 µM (active)
same,AC50,CYP4A11 (gene 1579),12.6 µM (active)
same,AC50,[3],32 µM (active)
same,AC50,[4],22.1 µM (active)
same,outcome,[5],inactive
C[C@](N)(Cc1ccc(O)c(O)c1)C(=O)O,outcome,[1],inactive
same,outcome,[2],inactive
same,outcome,CYP2C8 (gene 1558),inactive
same,outcome,CYP2C9 (gene 1559),inactive
same,outcome,CYP2E1 (gene 1571),inactive
same,outcome,CYP4A11 (gene 1579),inactive
same,outcome,[3],inactive
same,outcome,[4],inactive
same,outcome,[5],inactive
same,outcome,[6],inactive
CC(O)CN(CCN(CC(C)O)CC(C)O)CC(C)O (stereo not drawn),outcome,[1],inactive
same,outcome,[2],inactive
same,AC50,CYP2C8 (gene 1558),12.6 µM (active)
same,outcome,CYP2C9 (gene 1559),inactive
same,outcome,CYP2E1 (gene 1571),inactive
same,AC50,CYP4A11 (gene 1579),12.8 µM (active)
same,outcome,[3],inactive
same,outcome,[4],inactive
same,outcome,[5],inactive
